Bioassay records as filed in PubChem.
Shn3 3UTR inh = Schnurri-3 reporter inhibition in Clone20 osteoblasts. Clone20 osteoblast Shn3 3'UTR firefly luciferase, 24 h. inhibition, % at 12.5 µM. 360,000 tested, 0.52% active. AID 588674;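 active = mean inhibition of at least 75% with every replicate also reaching 75%; inconclusive = mean inhibition at least 75% but some replicate below; inactive = mean inhibition below 75%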;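 note: 0% = median of neutral control wells and 100% = pilot-screen positive control compound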
Peg3 prom inh = reduces Peg3 promoter-driven luciferase expression in HeLa; HeLa PEG-Prom luciferase reporter, luminescence, overnight; inhibition, % at 20 µM; 360,000 tested, 1.7% active;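 active = inhibition of at least 50% at 20 µM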
KKLEB cytotox = CF airway cell cytotoxicity counter-screen; KKLEB CF airway cells viability, ATPlite luminescence, overnight; active compounds read low; cells stimulated with P. aeruginosa culture filtrate; activity change (cytotoxicity), % at 5 µM; 360,000 tested, 0.36% active;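 active = corrected activity change at or below -50% at 5 µM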
LMP1 NFkB inh = reduces LMP1-driven NF-kappaB luciferase signal. LMP1-induced NF-kappaB luciferase reporter cells, luminescence. 350,000 tested, 0.69% active. inhibition, % at 12.5 µM; in the data active = inhibition above about 41%; inconclusive = no clear call, values can overlap the other calls;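 note: 0% = neutral control wells and 100% = reference inhibitor control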
TRPM1 prom inh = reduces MITF-dependent TRPM1 promoter luciferase signal; 330,000 tested, 0.83% active; inhibition, % at 12.5 µM; SK-MEL-5 TRPM1 promoter luciferase, 24 h;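 active = mean inhibition across replicates of 60% or more, whatever share of single replicates reaches that level; inconclusive = some that reach 60%, reason not given; inactive = mean inhibition across replicates below 60%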
CF NFkB inh = cystic fibrosis NF-kB activation inhibition. KKLEB NF-kB-GFP reporter, PAF-induced, GFP fluorescence overnight. inhibition, % at 5 µM. 360,000 tested, 0.86% active. AID 588850;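 active = at least 50% inhibition at 5 µM, scaled per plate between neutral and stimulator controls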;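 note: PAF is a Pseudomonas aeruginosa culture filtrate used as stimulus; plate controls were PAF-stimulated DMSO wells for no effect and unstimulated DMSO wells for full effect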
The depositor's hits bear a star. Only some compounds are listed: those with a hit (about 2.9% of all), similar ones and a draw of the others.

How did Cc1ccc(N(C(=O)c2nsc(Cl)c2Cl)C(C(=O)NC2CCCC2)c2ccc(O)cc2)cc1C (centres undefined) do in these assays?
Shn3 3UTR inh: 5; Peg3 prom inh: -56; KKLEB cytotox: -23; LMP1 NFkB inh: -22; TRPM1 prom inh: -7; CF NFkB inh: 27

What do the screens show for `CC(=O)N1c2ccc(S(=O)(=O)N3CCC(C(=O)Nc4cccc(C)c4)CC3)cc2CC1C` (centres undefined)?
Shn3 3UTR inh: 65; Peg3 prom inh: 6; KKLEB cytotox: -14; LMP1 NFkB inh: 14; TRPM1 prom inh: 14; CF NFkB inh: -32

How did O=C(c1ccc(S(=O)(=O)N2CCCC2)cc1)N1CCCCCC1 do in these assays?
Shn3 3UTR inh: 8; Peg3 prom inh: -2; KKLEB cytotox: 18; LMP1 NFkB inh: -2; TRPM1 prom inh: -1; CF NFkB inh: -14

How did OC1CC2CCC(C1)N2CCCN1c2ccccc2Sc2ccc(Cl)cc21 (centres undefined) do in these assays?
Shn3 3UTR inh: 64; Peg3 prom inh: 105*; KKLEB cytotox: -5; LMP1 NFkB inh: -11; TRPM1 prom inh: 91*; CF NFkB inh: 38

How did O=C(/C=C/c1ccc(Cl)c([N+](=O)[O-])c1)Nc1ccc(NC(=O)c2ccco2)cc1 do in these assays?
Shn3 3UTR inh: -2; Peg3 prom inh: 61*; KKLEB cytotox: 0; LMP1 NFkB inh: -1; TRPM1 prom inh: 3; CF NFkB inh: 9

How did Cc1ccccc1-c1nc(SCc2cccnc2)c2c(=O)n(C)c(=O)n(C)c2n1 do in these assays?
Shn3 3UTR inh: 1; Peg3 prom inh: 64*; KKLEB cytotox: 0; LMP1 NFkB inh: -10; TRPM1 prom inh: 5; CF NFkB inh: 2

What do the screens show for `Cc1cc(C(=O)NNC(=O)CCCCC(=O)NNC(=O)c2cc(C)[nH]n2)n[nH]1`?
Shn3 3UTR inh: -9; Peg3 prom inh: -2; KKLEB cytotox: -12; LMP1 NFkB inh: 1; TRPM1 prom inh: -3; CF NFkB inh: 7

How did C=C(CN(C)C)C(=O)c1ccc(C)cc1C do in these assays?
Shn3 3UTR inh: 97*; Peg3 prom inh: 99*; KKLEB cytotox: -2; LMP1 NFkB inh: -8; TRPM1 prom inh: 109*; CF NFkB inh: 7

What do the screens show for `CCCCCCCn1c2c(c(=N)c3c1CCC3)CCCC2`?
Shn3 3UTR inh: 44; Peg3 prom inh: 31; KKLEB cytotox: -23; LMP1 NFkB inh: 41*; TRPM1 prom inh: 68*; CF NFkB inh: 47

How did CCOC(=O)/C=c1\s/c(=C\c2ccc3cc(OC)ccc3c2)c(=O)n1CC(=O)NCc1ccc2c(c1)OCO2 do in these assays?
Shn3 3UTR inh: 5; Peg3 prom inh: 3; KKLEB cytotox: -18; LMP1 NFkB inh: -64; TRPM1 prom inh: 8; CF NFkB inh: -6

Results for COc1ccc(O)c(/C=N/c2nc3ccccc3n2C)c1 ?
Shn3 3UTR inh: 9; Peg3 prom inh: 43; KKLEB cytotox: 10; LMP1 NFkB inh: 90*; TRPM1 prom inh: -16; CF NFkB inh: -30

Results for O=C(NCc1ccccc1)c1c(Cl)nc(Cl)c(Cl)c1Cl ?
Shn3 3UTR inh: -4; Peg3 prom inh: 102*; KKLEB cytotox: -33; LMP1 NFkB inh: 81*; TRPM1 prom inh: 77*; CF NFkB inh: 27

Results for COc1ccc(C(O)C2c3c(cc4c(c3OC)OCO4)CCN2C)c(CO)c1OC (centres undefined) ?
Shn3 3UTR inh: 4; Peg3 prom inh: 13; KKLEB cytotox: -3; CF NFkB inh: 0

What do the screens show for `CC(C)N(C)c1ncnc2c1ncn2[C@H]1CN(C2CCCC2)C[C@@H](CO)O1`?
Shn3 3UTR inh: -14; Peg3 prom inh: 0; KKLEB cytotox: 3; CF NFkB inh: -1

Results for CNC(=S)Nc1cccc2[nH]ncc12 ?
Shn3 3UTR inh: -11; Peg3 prom inh: 7; KKLEB cytotox: 0; LMP1 NFkB inh: -4; TRPM1 prom inh: 4; CF NFkB inh: 8

How did O=C(O)c1cc(=O)c2c(OCC(O)COc3cccc4oc(C(=O)O)cc(=O)c34)cccc2o1 do in these assays?
Shn3 3UTR inh: -20; Peg3 prom inh: -15; KKLEB cytotox: -2; LMP1 NFkB inh: 76*; TRPM1 prom inh: 6; CF NFkB inh: -1

How did OCCN(Cc1ccccn1)Cc1ccccn1 do in these assays?
Shn3 3UTR inh: -10; Peg3 prom inh: 3; KKLEB cytotox: -7; CF NFkB inh: 3

How did CCN=c1scc(-c2ccc(F)cc2)n1/N=C/c1ccccn1 do in these assays?
Shn3 3UTR inh: -71; Peg3 prom inh: -306; KKLEB cytotox: -25; LMP1 NFkB inh: -20; TRPM1 prom inh: -84; CF NFkB inh: -8
